Reference: PubChem BioAssay
The source made the active and inactive calls. Unless noted, how the calls were made is not given here.

Experiments:
[1] = compound effects on lung adenocarcinoma cell viability – A549, calcein-AM fluorescence, 48 h, basal, profiling panel (AID 1162); settings: higher = more signal; further: test concentration not given here
[2] = compound effects on differentiated 3T3-L1 adipocyte viability – cell-based, 3T3-L1 adipocytes, calcein-AM fluorescence, 48 h, basal, profiling panel (AID 1163); settings: 3T3-L1 adipocytes viability, higher = more signal; further: test concentration not given here
[3] = compound effects on hepatocellular carcinoma cell viability – HepG2, calcein-AM fluorescence, 48 h, basal, profiling panel (AID 1164); settings: higher = more signal; further: test concentration not given here
[4] = compound effects on multiple myeloma cell viability – MM1S, calcein-AM fluorescence, 48 h, basal, profiling panel (AID 1165); settings: higher = more signal;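 further: viability of MM1S multiple myeloma cells under basal unstimulated conditions; test concentration not given here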
[5] = calcein-AM signal in unstimulated myeloma cells – cell-based, calcein-AM fluorescence, 48 h, PK04 Diversity Set, profiling panel (AID 1166); settings: RPMI8226 myeloma viability, higher = more signal;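 further: cells grown under basal conditions without added stimulus; test concentration not given here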
[6] = JC-1 mitochondrial signal, unstimulated HepG2 cells – cell-based, JC-1 fluorescence, 24 h, 100 nL compound, profiling panel (AID 1167); settings: HepG2 mitochondrial potential, higher = more signal; further: test concentration not given here
[7] = JC-1 mitochondrial signal, unstimulated adipocytes – cell-based, JC-1 fluorescence, 3T3-L1 adipocytes, 24 h, 100 nL compound, profiling panel (AID 1168); settings: JC-1 mitochondrial fluorescence, higher = more signal, called active from +8 up or from −8 down; further: test concentration not given here
[8] = JC-1 mitochondrial signal, unstimulated myeloma cells – cell-based, JC-1 fluorescence, RPMI8226, 24 h, 100 nL compound, profiling panel (AID 1169); settings: JC-1 mitochondrial potential fluorescence, higher = more signal; further: test concentration not given here
[9] = JC-1 mitochondrial signal, unstimulated MM1S myeloma – cell-based, JC-1 fluorescence, 24 h, 100 nL compound, profiling panel (AID 1170); settings: MM1S mitochondrial potential, higher = more signal; further: test concentration not given here
[10] = resazurin metabolic signal in A549 cells – cell-based, resazurin fluorescence, 24 h, PK04 Diversity Set, profiling panel (AID 1171); settings: A549 viability, higher = more signal, called active from +8 up or from −8 down; further: test concentration not given here
[11] = resazurin metabolic signal in HepG2 cells – cell-based, resazurin fluorescence, 24 h, PK04 Diversity Set, profiling panel (AID 1172); settings: HepG2 viability, higher = more signal; further: test concentration not given here
[12] = budding yeast growth changes without added modifier – OD600, strain BY4716, 24 h, basal condition, primary screen (AID 1173); settings: S. cerevisiae BY4716 growth, OD600, 24 h; higher = more signal, called active from +8 up or from −8 down
[13] = viability profiling in MM1S myeloma cells – cell-based, resazurin fluorescence, basal, 24 h, PK04 Diversity Set, profiling panel (AID 1174); settings: higher = more signal, called active from +8 up or from −8 down; further: test concentration not given here
[14] = biological target: Dihydroorotate dehydrogenase (quinone), mitochondrial (Plasmodium falciparum (isolate 3D7)) (UniProt Q08210); experiment: inhibition of P. falciparum DHODH – biochemical, C-terminal His tag, absorbance 600 nm, primary screen (AID 1175); settings: PfDHODH enzyme, DCIP absorbance 600 nm; higher = more signal, called active from +8 up or from −8 down;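 further: recombinant parasite enzyme with a five histidine tag at its C terminus; test concentration not given here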
[15] = inhibition of PAO1 biofilm formation – strain PAO1, LB-PBS medium, absorbance 600 nm, primary screen (AID 1176); further: test concentration not given here; settings: P. aeruginosa PAO1 growth/biofilm, A600, 12 h; higher = more signal
[16] = growth modulation of vineyard yeast isolate – strain RM11-1a, OD600, basal, 24 h, primary screen (AID 1177);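 further: cultures grown under basal conditions with no added stressor; test concentration not given here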; settings: S. cerevisiae RM11-1a growth, OD600, 24 h; higher = more signal, called active from +8 up or from −8 down
[17] = growth of efflux-deficient E. coli DRC39 – strain DRC39, OD650, 24 h, E. coli filamentation inducers, primary screen (AID 1178);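 further: growth measured as culture turbidity by optical density at 650 nm; test concentration not given here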; settings: E. coli DRC39 acrAB, higher = more signal, called active from +8 up or from −8 down
[18] = growth of efflux-deficient E. coli DRC39 – strain DRC39, OD650, 48 h, E. coli filamentation inducers, primary screen (AID 1179);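 further: screen aims at cell division blockers that make cells filament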; settings: E. coli DRC39 delta-acrAB growth, higher = more signal, called active from +8 up or from −8 down
[19] = viability profiling in RPMI8226 myeloma cells – cell-based, resazurin fluorescence, basal, 24 h, PK04 Diversity Set, profiling panel (AID 1180); settings: higher = more signal;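 further: RPMI8826 multiple myeloma cell line at 5000 cells per well; test concentration not given here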
[20] = biological target: E3 ubiquitin-protein ligase XIAP (Homo sapiens) (UniProt P98170); experiment: small molecules binding XIAP protein – biophysical, small-molecule microarray, fluorescence 635 nm, primary screen (AID 1181); settings: higher = more signal;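 further: score merges 667 nm emission and signal to noise over triplicate slides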
Sequence of E3 ubiquitin-protein ligase XIAP (Homo sapiens) (P98170 whole entry, looked up): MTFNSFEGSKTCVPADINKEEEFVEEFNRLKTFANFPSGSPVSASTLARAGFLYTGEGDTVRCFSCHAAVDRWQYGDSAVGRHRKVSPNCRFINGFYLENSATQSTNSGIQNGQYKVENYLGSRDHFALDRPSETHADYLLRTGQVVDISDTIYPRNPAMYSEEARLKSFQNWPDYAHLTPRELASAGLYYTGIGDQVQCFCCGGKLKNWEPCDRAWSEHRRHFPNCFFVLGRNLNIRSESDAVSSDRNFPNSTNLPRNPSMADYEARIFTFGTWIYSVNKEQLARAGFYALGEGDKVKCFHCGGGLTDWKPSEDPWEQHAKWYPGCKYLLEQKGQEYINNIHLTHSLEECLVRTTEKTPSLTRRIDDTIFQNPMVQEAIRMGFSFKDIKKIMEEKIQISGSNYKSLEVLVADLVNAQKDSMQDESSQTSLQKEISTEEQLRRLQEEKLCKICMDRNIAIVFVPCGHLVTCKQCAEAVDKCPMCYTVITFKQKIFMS

Sequence of Dihydroorotate dehydrogenase (quinone), mitochondrial (Plasmodium falciparum (isolate 3D7)) (Q08210 whole entry, looked up): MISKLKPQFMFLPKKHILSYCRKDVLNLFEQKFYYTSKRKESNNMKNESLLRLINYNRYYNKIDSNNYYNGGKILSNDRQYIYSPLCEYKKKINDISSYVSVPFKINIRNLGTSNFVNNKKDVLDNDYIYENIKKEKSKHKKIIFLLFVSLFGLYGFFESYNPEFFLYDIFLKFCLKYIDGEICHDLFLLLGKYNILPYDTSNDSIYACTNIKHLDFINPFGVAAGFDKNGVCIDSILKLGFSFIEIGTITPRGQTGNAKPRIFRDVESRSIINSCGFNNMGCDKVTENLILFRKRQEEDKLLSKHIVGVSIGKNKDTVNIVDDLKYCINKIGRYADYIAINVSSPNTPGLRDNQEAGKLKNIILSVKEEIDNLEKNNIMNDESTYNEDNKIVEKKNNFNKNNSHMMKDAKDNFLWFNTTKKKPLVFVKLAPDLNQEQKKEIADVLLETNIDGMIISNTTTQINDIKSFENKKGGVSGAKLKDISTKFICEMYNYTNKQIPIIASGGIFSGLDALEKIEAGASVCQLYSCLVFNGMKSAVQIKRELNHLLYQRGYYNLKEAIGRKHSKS

## CCCCC(O)C1C=CC2C(=O)N(c3ccccc3)C(=O)C2N1Nc1ccc(C#N)cc1 (stereo not given)
[1]
  z-score: 0.233
[2]
  z-score: 0.15
[3]
  z-score: 1.2
[4]
  z-score: 0.105
[5]
  z-score: 0.0528
[6]
  z-score: -0.622
[7]
  z-score: -1.19 (inactive)
[8]
  z-score: -0.0799
[9]
  z-score: -0.0525
[10]
  z-score: -0.151 (inactive)
[11]
  z-score: -0.438
[12]
  z-score: -1.03 (inactive)
[13]
  z-score: 0.0125 (inactive)
[14]
  composite z-score: 0.318 (inactive)
[15]
  z-score: 0.999 (inactive)
[16]
  z-score: 0.63 (inactive)
[17]
  z-score: 0.172 (inactive)
[18]
  z-score: -0.465 (inactive)
[19]
  z-score: 0.628
[20]
  composite z-score: 0.169

## COC(=O)c1cccc([C@H]2OC(=CC(=O)OC(C)C)C[C@@H](c3cccc(C(=O)OC)c3)O2)c1
[1]
  z-score: -0.921
[2]
  z-score: 0.229
[3]
  z-score: -0.248
[4]
  z-score: -3.15
[5]
  z-score: -1.64
[6]
  z-score: -0.571
[7]
  z-score: -1.52 (inactive)
[8]
  z-score: -1.08
[9]
  z-score: -2.76
[10]
  z-score: -0.0417 (inactive)
[11]
  z-score: -0.674
[12]
  z-score: -2.43 (inactive)
[13]
  z-score: -0.799 (inactive)
[14]
  composite z-score: -0.351 (inactive)
[15]
  z-score: 0.188 (inactive)
[16]
  z-score: -0.258 (inactive)
[17]
  z-score: -0.435 (inactive)
[18]
  z-score: -0.0196 (inactive)
[19]
  z-score: 0.0732
[20]
  composite z-score: 0.378

## NC(=O)N1C(=O)C2C(C1=O)C1C=C(CCCO)C2C(C2CC2)N1Cc1sc2ccccc2c1Cl (stereo not given)
[1]
  z-score: 1.01
[2]
  z-score: 0.66
[3]
  z-score: 0.839
[4]
  z-score: -2.97
[5]
  z-score: -0.868
[6]
  z-score: 0.709
[7]
  z-score: 0.0485 (inactive)
[8]
  z-score: -0.0842
[9]
  z-score: 0.193
[10]
  z-score: 1.09 (inactive)
[11]
  z-score: 0.146
[12]
  z-score: -6.04 (inactive)
[13]
  z-score: 0.691 (inactive)
[14]
  composite z-score: -0.744 (inactive)
[15]
  z-score: -0.0099 (inactive)
[16]
  z-score: 0.269 (inactive)
[17]
  z-score: 0.718 (inactive)
[18]
  z-score: 0.152 (inactive)
[19]
  z-score: 0.555
[20]
  composite z-score: 0.0374

## C=CCN1Cc2ccccc2[C@H]2OC(c3ccc(OCCCO)cc3)=N[C@@]2(CCS(=O)(=O)c2ccccc2)C1=O
[1]
  z-score: 0.0622
[2]
  z-score: 0.413
[3]
  z-score: -0.37
[4]
  z-score: -1.56
[5]
  z-score: -0.209
[6]
  z-score: -0.971
[7]
  z-score: -0.509 (inactive)
[8]
  z-score: -0.798
[9]
  z-score: -0.0644
[10]
  z-score: 0.0687 (inactive)
[11]
  z-score: -0.439
[12]
  z-score: 1.11 (inactive)
[13]
  z-score: -0.321 (inactive)
[14]
  composite z-score: 0.2 (inactive)
[15]
  z-score: 1.2 (inactive)
[16]
  z-score: 0.86 (inactive)
[17]
  z-score: -0.135 (inactive)
[18]
  z-score: -0.342 (inactive)
[19]
  z-score: -0.0829
[20]
  composite z-score: -0.0599

## O=C1O[C@@H](c2ccccc2)[C@@H](c2ccccc2)N2[C@@H](c3ccccc3OCCO)[C@]3(C(=O)Nc4ccc(C#CCCO)cc43)[C@@H](C(=O)NC[C@H](O)c3ccccc3)[C@H]12
[1]
  z-score: -0.31
[2]
  z-score: 0.323
[3]
  z-score: 0.997
[4]
  z-score: 0.16
[5]
  z-score: -0.0269
[6]
  z-score: -1.16
[7]
  z-score: 0.00583 (inactive)
[8]
  z-score: -0.471
[9]
  z-score: -0.596
[10]
  z-score: 0.682 (inactive)
[11]
  z-score: 0.5
[12]
  z-score: 1.29 (inactive)
[13]
  z-score: 0.253 (inactive)
[14]
  composite z-score: 0.873 (inactive)
[15]
  z-score: 0.614 (inactive)
[16]
  z-score: 2.96 (inactive)
[17]
  z-score: 0.797 (inactive)
[18]
  z-score: 0.367 (inactive)
[19]
  z-score: -2.7
[20]
  composite z-score: -0.0669

## O=C(NC1CC1)[C@@H]1c2ccccc2C(=O)N(Cc2ccc(OC(F)(F)F)cc2)[C@H]1c1ccc(CO)cc1
[1]
  z-score: 1.1
[2]
  z-score: 0.707
[3]
  z-score: -0.591
[4]
  z-score: 0.0839
[5]
  z-score: -0.0348
[6]
  z-score: 2.35
[7]
  z-score: 0.379 (inactive)
[8]
  z-score: -0.261
[9]
  z-score: 0.825
[10]
  z-score: 1.03 (inactive)
[11]
  z-score: 1.26
[12]
  z-score: -0.327 (inactive)
[13]
  z-score: 1.23 (inactive)
[14]
  composite z-score: 0.347 (inactive)
[15]
  z-score: -0.233 (inactive)
[16]
  z-score: -0.544 (inactive)
[17]
  z-score: 0.392 (inactive)
[18]
  z-score: 1.11 (inactive)
[19]
  z-score: 0.718
[20]
  composite z-score: -0.239

## O=C1O[C@H](c2ccccc2)[C@H](c2ccccc2)N2[C@H]1[C@@H](C(=O)O)[C@]1(C(=O)Nc3ccc(C#CCCO)cc31)[C@H]2c1ccc(OCCO)cc1
[1]
  z-score: 0.616
[2]
  z-score: 1
[3]
  z-score: 0.461
[4]
  z-score: -0.963
[5]
  z-score: 0.926
[6]
  z-score: -0.76
[7]
  z-score: -0.138 (inactive)
[8]
  z-score: 0.489
[9]
  z-score: 0.492
[10]
  z-score: 0.367 (inactive)
[11]
  z-score: 0.174
[12]
  z-score: -0.829 (inactive)
[13]
  z-score: 0.686 (inactive)
[14]
  composite z-score: -1.01 (inactive)
[15]
  z-score: 0.967 (inactive)
[16]
  z-score: 0.159 (inactive)
[17]
  z-score: 0.312 (inactive)
[18]
  z-score: 0.471 (inactive)
[19]
  z-score: 0.68
[20]
  composite z-score: -0.177

## CC1CC/C=C\[C@H]2OC34C=CCN(c5ccc(Cl)cc5)C(=O)[C@H]3N(CCCCCCO)C(=O)[C@]4(C)C2C(=O)O1 (stereo not given in full)
[1]
  z-score: 0.943
[2]
  z-score: -3.94
[3]
  z-score: 0.606
[4]
  z-score: 1.88
[5]
  z-score: -0.368
[6]
  z-score: 0.232
[7]
  z-score: 0.115 (inactive)
[8]
  z-score: 1.03
[9]
  z-score: -0.439
[10]
  z-score: 0.523 (inactive)
[11]
  z-score: 0.25
[12]
  z-score: -0.257 (inactive)
[13]
  z-score: 0.722 (inactive)
[14]
  composite z-score: -1.1 (inactive)
[15]
  z-score: -0.801 (inactive)
[16]
  z-score: 0.268 (inactive)
[17]
  z-score: 0.251 (inactive)
[18]
  z-score: 0.732 (inactive)
[19]
  z-score: 0.485
[20]
  composite z-score: 1.65
